In PubChem BioAssay (NCI):
This is part of a sample that, as a whole, favours compounds with a hit. Of some 83,000 tested, about 20% had one in any assay.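 Plates (96-well) were seeded with cells, treated with compound at one concentration, and incubated for 48 hours before percent growth was determined.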 Unmarked numbers belong to inactive results. Calls of active or inactive are those of the source. The calls were made as follows: active = growth percent below 10; inactive = the rest.

system: U251 CNS; assay: NCI-60 one-dose screen, 48 h (100 = growth as untreated, 0 = no growth, -100 = all killed); conditions: 10 µM unless noted

| Structure (SMILES) | growth |
| --- | --- |
| C=C(C=O)[C@@H]1CC[C@]2(C(=O)O)CC[C@]3(C)C(CC[C@@H]4[C@@](C)(CCC#N)[C@H](C(=C)C=O)CC[C@]43C)[C@@H]12 (stereo partly drawn) | 5.39% (active) |
| NCCNC(=O)c1cccc(COc2ccccc2NC(=O)c2cc(Cl)c(Cl)[nH]2)c1 | 88.7% |
| COc1ccc(C2c3[nH]c4ccc(Cl)cc4c3CCN2c2oc(CO)nc2C#N)cc1 (stereo not drawn) | 38.9% |
| CN(C)c1ccc(-c2cc(-c3c[nH]c4ccccc34)nc(N)c2C#N)cc1 | 26.5% |
| COc1ccccc1/C=C1\Oc2ccc(O)c(O)c2C1=O | 86.8% |
| CCCCCc1ccc(S(=O)(=O)Nc2cc(-c3csc(N)n3)ccc2OC)cc1 | 95.8% |
| O=C(O)c1ccc(-n2c(=O)n(-c3cccc(C(F)(F)F)c3)c(=O)c3cc(-c4ccc(F)cc4F)ccc32)cc1 | 11.1% |
| Nn1c(=O)n(-c2cccc(C(F)(F)F)c2)c(=O)c2cc(-c3ccc(F)cc3F)ccc21 | 5.07% (active) |
| CCCCN1C(=O)/C(=c2\sc3n(c2=O)C2C(NN=3)N(CC)C(=O)N2CC)c2cc(C)ccc21 (stereo not drawn) | 98.3% |
| CC(C)[C@H]1c2[nH]c3ccccc3c2C[C@H]2C(=O)N(CCCCCCC(=O)NO)CC(=O)N12 | 81% |
| O=C(N/N=C\c1ccc(F)cc1)c1ccc2nc(-c3ccc(Br)cc3)[nH]c2c1 | -62.1% (active) |
| NC1[C@H]2CN(c3cnc(C(=O)Nc4cc(F)cc5cccnc45)cn3)C[C@@H]12 (stereo partly drawn) | 60.7% |
| Cc1ccsc1[C@H]1c2[nH]c3ccccc3c2C[C@H]2C(=O)N(CCCCCCC(=O)NO)CC(=O)N12 | 83.8% |
| CC(=O)N(O)CCCCCNC(=O)CCC(=O)N(O)CCCCCNC(=O)CCC(=O)N(O)CCCCCN(CCCCCCCCCC[P+](c1ccccc1)(c1ccccc1)c1ccccc1)CCCCCCCCCC[P+](c1ccccc1)(c1ccccc1)c1ccccc1 | 6.66% (active) |
| O=c1nc(Nc2ccc([N+](=O)[O-])cc2O)sc2ccccc12 | 36.8% |
| Cc1cc2nc(C(Cl)Cl)nc(-c3ccc(S(=O)(=O)N(C)C)cc3)n2n1 | 39.2% |
| C/C(CC1(O)C(=O)Nc2ccccc21)=N\O (stereo not drawn) | 98.8% |
| C[C@]12CC[C@H]3[C@@H](CC=C4C[C@@H](O)CC[C@@]43C)[C@@H]1CC[C@@H]2[C@](C)(O)CCc1cccnc1 | 74.1% |
| O=C(CSc1nnc(-c2cccs2)n1-c1ccccc1)Nc1ccccc1F | 89.3% |
| CC(=C(c1ccc(OCCCN(C)C)cc1)c1ccc(OCCCN(C)C)cc1)c1ccc(Cl)cc1 | 92.1% |
| O=C(CSc1nc2ccccc2c(=O)n1-c1ccc(Cl)c(Cl)c1)Nc1ccc(S(=O)(=O)Nc2ccc(Cl)nn2)cc1 | 91.6% |
| COC(=O)CCSC1=C(C)C(=O)c2ccccc2C1=O | 85.1% |
| CCc1cc(OC(=O)N2CCC(N3CCCCC3)CC2)ccc1Nc1cc(-c2ccc(-n3cccn3)cc2)[nH]n1 | 55.8% |
| O=C(Nc1cc(C(F)(F)F)cc(C(F)(F)F)c1)Nc1ccc2oc(=O)ccc2c1 | 14.6% |
| Cc1ccc2c(n1)C(=O)C(Cl)=C(Nc1ccc(C(=O)OC(C)(C)C)cc1)C2=O | 83.5% [9.25 µM] |
| Cc1cc(=O)[nH]c(O)c1C#N | 100% |
| CCN(CC)S(=O)(=O)c1ccc(-c2nc(C(Cl)Cl)nc3cc(C)nn23)cc1 | 8.28% (active) |
| CNC(=O)Nc1ccc(Nc2cc(-c3ccc(-n4cccn4)cc3)[nH]n2)c(C)c1 | 106% |

system: PC-3 prostate; assay: as above; conditions: 10 µM unless noted

| Structure (SMILES) | growth |
| --- | --- |
| CNc1sc(S(=O)(=O)NC)nc1S(=O)(=O)c1ccc(C)cc1 | 96.7% |
| COc1cccc(N2CCN(C3=C(Cl)C(=O)c4ncccc4C3=O)CC2)c1 | 78.7% |
| O=C1[C@@H]2Cc3c([nH]c4ccccc34)[C@@H](c3ccc(Cl)cc3)N2C(=O)CN1C1CCN(Cc2ccccc2)CC1 | 21.4% |
| CC(=O)OCCCCN1C=C/C(=C\C(=O)n2ccc3ccccc32)c2ccccc21 | 101% |
| CN1CCN(c2ccc(Nc3nc(NCCNS(=O)(=O)c4ccc5ccccc5c4)c4sccc4n3)cc2)CC1 | 76% |
| CC1=C(C)C(=O)C(Nc2ccc3c(c2)OCCO3)=C(Br)C1=O | 86% |
| C=C(C)[C@@H]1CC[C@]2(C(=O)NC3CCCCC3)CC[C@]3(C)[C@H](CC[C@@H]4[C@@]5(C)CC[C@H](N)C(C)(C)[C@@H]5CC[C@]43C)[C@@H]12 | 72.8% |
| CCOC(=O)c1c(NC(=O)c2ccc(C(F)(F)F)cc2)sc2c3c(ccc12)OCN(C)C3 | 65.3% |
| C#CCN(C)CCCOc1ccc(NCc2ccc(/C=C/C(=O)NO)cc2)cc1Cl | 19% |
| COc1cc(/C=N\NC(=O)c2ccc3nc(-c4ccc(Br)cc4)[nH]c3c2)cc(OC)c1OC | 46.2% |
| C=C1CCc2nc(SCC(=O)O)ccc2N1 | 104% |
| CN1CCC[C@]2(C)[C@H]3CC[C@@H]4[C@@H]5[C@H]6OC[C@@]5(CCC6(C)C)CC[C@@]4(C)[C@]3(C)CC[C@H]2C1(C)C | 74.2% |
| C=C(C=O)[C@@H]1CC[C@]2(C(=O)O)CC[C@]3(C)C(CC[C@@H]4[C@@](C)(CCC#N)[C@H](C(=C)C=O)CC[C@]43C)[C@@H]12 (stereo partly drawn) | 30.3% |
| NCCNC(=O)c1cccc(COc2ccccc2NC(=O)c2cc(Cl)c(Cl)[nH]2)c1 | 102% |
| COc1ccc(C2c3[nH]c4ccc(Cl)cc4c3CCN2c2oc(CO)nc2C#N)cc1 (stereo not drawn) | 41.3% |
| CN(C)c1ccc(-c2cc(-c3c[nH]c4ccccc34)nc(N)c2C#N)cc1 | 37% |
| COc1ccccc1/C=C1\Oc2ccc(O)c(O)c2C1=O | 98.7% |
| CCCCCc1ccc(S(=O)(=O)Nc2cc(-c3csc(N)n3)ccc2OC)cc1 | 90.8% |
| O=C(O)c1ccc(-n2c(=O)n(-c3cccc(C(F)(F)F)c3)c(=O)c3cc(-c4ccc(F)cc4F)ccc32)cc1 | 3.4% (active) |
| Nn1c(=O)n(-c2cccc(C(F)(F)F)c2)c(=O)c2cc(-c3ccc(F)cc3F)ccc21 | -3.92% (active) |

| Structure (SMILES) | growth |
| --- | --- |
| CCCCN1C(=O)/C(=c2\sc3n(c2=O)C2C(NN=3)N(CC)C(=O)N2CC)c2cc(C)ccc21 (stereo not drawn) | 95.8% |
| CC(C)[C@H]1c2[nH]c3ccccc3c2C[C@H]2C(=O)N(CCCCCCC(=O)NO)CC(=O)N12 | 86% |
| O=C(N/N=C\c1ccc(F)cc1)c1ccc2nc(-c3ccc(Br)cc3)[nH]c2c1 | 40.4% |
| NC1[C@H]2CN(c3cnc(C(=O)Nc4cc(F)cc5cccnc45)cn3)C[C@@H]12 (stereo partly drawn) | 65.7% |
| Cc1ccsc1[C@H]1c2[nH]c3ccccc3c2C[C@H]2C(=O)N(CCCCCCC(=O)NO)CC(=O)N12 | 78.6% |
| CC(=O)N(O)CCCCCNC(=O)CCC(=O)N(O)CCCCCNC(=O)CCC(=O)N(O)CCCCCN(CCCCCCCCCC[P+](c1ccccc1)(c1ccccc1)c1ccccc1)CCCCCCCCCC[P+](c1ccccc1)(c1ccccc1)c1ccccc1 | 19.6% |
| O=c1nc(Nc2ccc([N+](=O)[O-])cc2O)sc2ccccc12 | 16.5% |
| Cc1cc2nc(C(Cl)Cl)nc(-c3ccc(S(=O)(=O)N(C)C)cc3)n2n1 | 67.4% |
| C/C(CC1(O)C(=O)Nc2ccccc21)=N\O (stereo not drawn) | 88.6% |
| C[C@]12CC[C@H]3[C@@H](CC=C4C[C@@H](O)CC[C@@]43C)[C@@H]1CC[C@@H]2[C@](C)(O)CCc1cccnc1 | 70.1% |
| O=C(CSc1nnc(-c2cccs2)n1-c1ccccc1)Nc1ccccc1F | 93.3% |
| CC(=C(c1ccc(OCCCN(C)C)cc1)c1ccc(OCCCN(C)C)cc1)c1ccc(Cl)cc1 | 87.5% |
| O=C(CSc1nc2ccccc2c(=O)n1-c1ccc(Cl)c(Cl)c1)Nc1ccc(S(=O)(=O)Nc2ccc(Cl)nn2)cc1 | 92.3% |
| COC(=O)CCSC1=C(C)C(=O)c2ccccc2C1=O | 72.6% |
| CCc1cc(OC(=O)N2CCC(N3CCCCC3)CC2)ccc1Nc1cc(-c2ccc(-n3cccn3)cc2)[nH]n1 | 74.1% |
| O=C(Nc1cc(C(F)(F)F)cc(C(F)(F)F)c1)Nc1ccc2oc(=O)ccc2c1 | 3.96% (active) |
| Cc1ccc2c(n1)C(=O)C(Cl)=C(Nc1ccc(C(=O)OC(C)(C)C)cc1)C2=O | 72.1% [9.25 µM] |
| Cc1cc(=O)[nH]c(O)c1C#N | 97.1% |
| CCN(CC)S(=O)(=O)c1ccc(-c2nc(C(Cl)Cl)nc3cc(C)nn23)cc1 | 31.1% |
| CNC(=O)Nc1ccc(Nc2cc(-c3ccc(-n4cccn4)cc3)[nH]n2)c(C)c1 | 107% |
